From PubChem BioAssay (NCI) come the findings set out here.

Test systems include NCI-H23 lung; NCI-H322M lung; HOP-62 NSCLC; NCI-H460 lung; HOP-92 NSCLC; NCI-H522 lung; A549/ATCC NSCLC; 786-0 renal; COLO 205 colon; DU-145 prostate; K-562 leukemia; MDA-MB-231 breast; RXF 393 renal; SF-268 CNS; SF-539 CNS; UACC-257 melanoma; M14 melanoma; HCT-15 colon; SF-295 CNS; MALME-3M melanoma.
Holding throughout (experiment): NCI-60 one-dose screen, 48 h (100 = growth as untreated, 0 = no growth, -100 = all killed)
Common to all, as to settings: 10 µM unless noted

The panel holds about 83,000 compounds, 20% with a hit somewhere; the sample as a whole holds those more often.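 Compound tested at a single concentration for 48 hours in 96-well plates; a percent growth value below 10 was scored as active.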 Values without a mark were called inactive. The source made the active and inactive calls.

Turning to `CCc1ccc(CNCC(O)c2ccccc2)cc1` (stereo unspecified), the growth in the test with NCI-H23 lung is 69.1%; in the test with NCI-H322M lung, 75.6%; in the test with HOP-62 NSCLC, 76.6%; in the test with NCI-H460 lung it was 77%; in the test on HOP-92 NSCLC, 12.7%; in the test with NCI-H522 lung, 77.7%. Also, the growth is 73.8% in the test with A549/ATCC NSCLC; 87.5% in the test with 786-0 renal; 7.32% (active) in the test on COLO 205 colon; 79.7% in the test with DU-145 prostate; 22% with K-562 leukemia; 47% in the test on MDA-MB-231 breast. The growth is 61.6% in the test on RXF 393 renal; 90.1% with SF-268 CNS; 86.5% in the test with SF-539 CNS; 93.1% in the test with UACC-257 melanoma; 58.7% with M14 melanoma; 43.9% in the test with HCT-15 colon.
As to `O=C(c1ccccc1)N(C(=S)NCCc1ccc(Cl)cc1)c1ccccc1`, the growth was 95.5% in the test on NCI-H23 lung; 103% in the test on NCI-H322M lung; 103% in the test on HOP-62 NSCLC; 107% in the test with NCI-H460 lung; 75.2% with HOP-92 NSCLC; 92.5% in the test with NCI-H522 lung. Moreover, the growth is 97.2% in the test on A549/ATCC NSCLC; 92.4% with 786-0 renal; 139% in the test with COLO 205 colon; 79.7% with DU-145 prostate; 58.1% with K-562 leukemia; 112% in the test with MDA-MB-231 breast. Also, the growth in the test with SF-268 CNS was 96.2%; in the test with SF-295 CNS it was 113%; with SF-539 CNS, 104%; with UACC-257 melanoma, 95.8%; in the test with M14 melanoma, 101%; in the test on HCT-15 colon it was 86.2%.
For `Cc1cccc(NC(=O)c2sc3nc4c(cc3c2N)CCCC4)c1C`, the growth in the test on NCI-H23 lung is 30.2%; with NCI-H322M lung, 42.4%; in the test on HOP-62 NSCLC, 26.4%; with NCI-H460 lung, 6.76% (active); with HOP-92 NSCLC, 49.6%; in the test with NCI-H522 lung, -6.44% (active). Also, the growth with A549/ATCC NSCLC is 26.3%; with 786-0 renal, 34%; in the test on COLO 205 colon it was -38% (active); in the test on DU-145 prostate, 19.6%; in the test on MALME-3M melanoma, 45.7%; in the test with MDA-MB-231 breast, 38.6%. The growth with SF-268 CNS was 34.9%; in the test on SF-295 CNS it was 6.95% (active); in the test with SF-539 CNS, -12.2% (active); with UACC-257 melanoma it was 66.3%; in the test on M14 melanoma it was 4.97% (active); in the test on HCT-15 colon, 16.2%.
Consider `Cn1nc(C(F)(F)F)c(-c2ccc(Cl)c(C(F)(F)F)c2)c1-c1ccc(OCc2ccc(Cl)cc2)cc1O`, for which the growth in the test on NCI-H23 lung was -6.46% (active); in the test on NCI-H322M lung, 18.1%; in the test with HOP-62 NSCLC, 50.5%; in the test on NCI-H460 lung, 6.25% (active); in the test on HOP-92 NSCLC, -22.4% (active); with NCI-H522 lung, -13.7% (active). The growth with A549/ATCC NSCLC is 12.8%; with 786-0 renal, 28.4%; in the test with COLO 205 colon it was 24.5%; in the test with DU-145 prostate it was 19%; in the test with MALME-3M melanoma it was 12.2%; with MDA-MB-231 breast, 8.7% (active). The growth in the test on SF-268 CNS is 26%; in the test on SF-295 CNS, 12.8%; in the test on SF-539 CNS, 34.4%; in the test on UACC-257 melanoma it was 2.35% (active); in the test with M14 melanoma, 35.4%; with HCT-15 colon, 8.53% (active).
With `Cc1ccc(Nc2nc(N)c3ccccc3n2)cc1Cl`, the growth was 53.8% in the test with NCI-H23 lung; 73.5% in the test on NCI-H322M lung; 89% in the test with HOP-62 NSCLC; 56.8% in the test with NCI-H460 lung; 54.3% in the test with HOP-92 NSCLC; 41% with NCI-H522 lung. Also, the growth was 48.1% in the test with A549/ATCC NSCLC; 80.9% in the test on 786-0 renal; 54.5% in the test with COLO 205 colon; 45.9% in the test with DU-145 prostate; 51.3% in the test with K-562 leukemia; 27.2% in the test with MDA-MB-231 breast. Besides, the growth is 80.4% in the test on RXF 393 renal; 78.5% in the test on SF-268 CNS; 81.5% with SF-539 CNS; 108% in the test on UACC-257 melanoma; 80.3% in the test on M14 melanoma; 49.9% with HCT-15 colon.
As for `COc1cc2c(cc1OC)C(=O)C(CC1CCN(C(=O)Nc3ccc(C)cc3)CC1)C2` (stereo unspecified), the growth in the test with NCI-H23 lung was 100%; in the test on NCI-H322M lung, 95.7%; with HOP-62 NSCLC, 99.1%; in the test on NCI-H460 lung it was 97.3%; with HOP-92 NSCLC it was 62.5%; with NCI-H522 lung it was 87.8%. In addition, the growth in the test with A549/ATCC NSCLC was 108%; in the test with 786-0 renal, 101%; in the test with COLO 205 colon it was 110%; in the test with DU-145 prostate, 104%; in the test on MALME-3M melanoma, 91.1%; in the test on MDA-MB-231 breast, 76.7%. The growth in the test on SF-268 CNS was 96.8%; with SF-295 CNS it was 96.5%; in the test with SF-539 CNS, 92.8%; in the test on UACC-257 melanoma, 119%; with M14 melanoma, 97.5%; in the test with HCT-15 colon, 94.5%.
In the case of `COc1ccc(N2C(=O)CC(c3cc(OC)c(OC)c(OC)c3)C3C2=NC(=O)N3C)cc1` (stereo unspecified), the growth was 110% in the test with NCI-H23 lung; 105% in the test with NCI-H322M lung; 108% with HOP-62 NSCLC; 108% in the test with NCI-H460 lung; 105% in the test with HOP-92 NSCLC; 97.5% in the test on NCI-H522 lung. In addition, the growth was 104% in the test on A549/ATCC NSCLC; 103% in the test with 786-0 renal; 101% in the test with COLO 205 colon; 106% with DU-145 prostate; 105% in the test on MALME-3M melanoma; 109% with MDA-MB-231 breast. Besides, the growth is 100% in the test with SF-268 CNS; 101% in the test with SF-295 CNS; 97.9% in the test with SF-539 CNS; 98.2% with UACC-257 melanoma; 105% in the test on M14 melanoma; 102% in the test on HCT-15 colon.
As to `CN(CCc1ccccc1)C(=S)N(C(=O)c1ccc([N+](=O)[O-])cc1)c1ccc(Cl)cc1`, the growth in the test with NCI-H23 lung is 97.5%; in the test with NCI-H322M lung it was 102%; in the test on HOP-62 NSCLC it was 102%; with NCI-H460 lung, 102%; with HOP-92 NSCLC it was 67%; in the test on NCI-H522 lung, 100%. The growth with A549/ATCC NSCLC was 98.2%; with 786-0 renal it was 88%; with COLO 205 colon, 109%; with DU-145 prostate it was 73.1%; with K-562 leukemia, 40.6%; with MDA-MB-231 breast it was 101%. Besides, the growth is 91.7% with SF-268 CNS; 110% in the test on SF-295 CNS; 92.6% with SF-539 CNS; 101% in the test with UACC-257 melanoma; 94.8% with M14 melanoma; 83.9% in the test on HCT-15 colon.
Turning to `CCOc1c(Br)cc(C2C(C(=O)OC)=CN(C)C=C2C(=O)OC)cc1OC`, the growth was 98% in the test with NCI-H23 lung; 76.3% in the test with NCI-H322M lung; 84.6% in the test on HOP-62 NSCLC; 48.3% with NCI-H460 lung; 39.2% with HOP-92 NSCLC; 75.9% in the test on NCI-H522 lung. For the same molecule, the growth with A549/ATCC NSCLC was 85.9%; in the test on 786-0 renal it was 58.3%; in the test on COLO 205 colon it was -88.1% (active); in the test on DU-145 prostate it was 91.4%; with K-562 leukemia, 8.68% (active); in the test with MDA-MB-231 breast, 49.4%. Further, the growth was 64.2% in the test with RXF 393 renal; 68.1% in the test on SF-268 CNS; 24% in the test on SF-295 CNS; 94.2% in the test on SF-539 CNS; 41% in the test on HCT-15 colon.
